Results from PubChem BioAssay AID449739 (Vanderbilt High Throughput Screening Facility, 2010).
The whole screen tested about 100,000 compounds, of which about 4,200 (4.2%) were called active.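 How the source made its calls: active means single-dose well whose peak fluorescence ratio is a statistical outlier from its plate by either plate-standardised score or position-corrected B-score; inactive means the rest.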 Shown is part of a subset that was picked to be rich in actives.

Target: Voltage-dependent T-type calcium channel subunit alpha-1H (Homo sapiens) (UniProt O95180)
Assay: Cav3.2 calcium influx blockers – cell-based, Fluo-4 calcium fluorescence, FDSS, MLSMR library, primary screen (AID 449739)
Conditions: Cav3.2-expressing cells, at 10 µM, hits give low values

Sequence of Voltage-dependent T-type calcium channel subunit alpha-1H (Homo sapiens) (O95180 whole entry, looked up): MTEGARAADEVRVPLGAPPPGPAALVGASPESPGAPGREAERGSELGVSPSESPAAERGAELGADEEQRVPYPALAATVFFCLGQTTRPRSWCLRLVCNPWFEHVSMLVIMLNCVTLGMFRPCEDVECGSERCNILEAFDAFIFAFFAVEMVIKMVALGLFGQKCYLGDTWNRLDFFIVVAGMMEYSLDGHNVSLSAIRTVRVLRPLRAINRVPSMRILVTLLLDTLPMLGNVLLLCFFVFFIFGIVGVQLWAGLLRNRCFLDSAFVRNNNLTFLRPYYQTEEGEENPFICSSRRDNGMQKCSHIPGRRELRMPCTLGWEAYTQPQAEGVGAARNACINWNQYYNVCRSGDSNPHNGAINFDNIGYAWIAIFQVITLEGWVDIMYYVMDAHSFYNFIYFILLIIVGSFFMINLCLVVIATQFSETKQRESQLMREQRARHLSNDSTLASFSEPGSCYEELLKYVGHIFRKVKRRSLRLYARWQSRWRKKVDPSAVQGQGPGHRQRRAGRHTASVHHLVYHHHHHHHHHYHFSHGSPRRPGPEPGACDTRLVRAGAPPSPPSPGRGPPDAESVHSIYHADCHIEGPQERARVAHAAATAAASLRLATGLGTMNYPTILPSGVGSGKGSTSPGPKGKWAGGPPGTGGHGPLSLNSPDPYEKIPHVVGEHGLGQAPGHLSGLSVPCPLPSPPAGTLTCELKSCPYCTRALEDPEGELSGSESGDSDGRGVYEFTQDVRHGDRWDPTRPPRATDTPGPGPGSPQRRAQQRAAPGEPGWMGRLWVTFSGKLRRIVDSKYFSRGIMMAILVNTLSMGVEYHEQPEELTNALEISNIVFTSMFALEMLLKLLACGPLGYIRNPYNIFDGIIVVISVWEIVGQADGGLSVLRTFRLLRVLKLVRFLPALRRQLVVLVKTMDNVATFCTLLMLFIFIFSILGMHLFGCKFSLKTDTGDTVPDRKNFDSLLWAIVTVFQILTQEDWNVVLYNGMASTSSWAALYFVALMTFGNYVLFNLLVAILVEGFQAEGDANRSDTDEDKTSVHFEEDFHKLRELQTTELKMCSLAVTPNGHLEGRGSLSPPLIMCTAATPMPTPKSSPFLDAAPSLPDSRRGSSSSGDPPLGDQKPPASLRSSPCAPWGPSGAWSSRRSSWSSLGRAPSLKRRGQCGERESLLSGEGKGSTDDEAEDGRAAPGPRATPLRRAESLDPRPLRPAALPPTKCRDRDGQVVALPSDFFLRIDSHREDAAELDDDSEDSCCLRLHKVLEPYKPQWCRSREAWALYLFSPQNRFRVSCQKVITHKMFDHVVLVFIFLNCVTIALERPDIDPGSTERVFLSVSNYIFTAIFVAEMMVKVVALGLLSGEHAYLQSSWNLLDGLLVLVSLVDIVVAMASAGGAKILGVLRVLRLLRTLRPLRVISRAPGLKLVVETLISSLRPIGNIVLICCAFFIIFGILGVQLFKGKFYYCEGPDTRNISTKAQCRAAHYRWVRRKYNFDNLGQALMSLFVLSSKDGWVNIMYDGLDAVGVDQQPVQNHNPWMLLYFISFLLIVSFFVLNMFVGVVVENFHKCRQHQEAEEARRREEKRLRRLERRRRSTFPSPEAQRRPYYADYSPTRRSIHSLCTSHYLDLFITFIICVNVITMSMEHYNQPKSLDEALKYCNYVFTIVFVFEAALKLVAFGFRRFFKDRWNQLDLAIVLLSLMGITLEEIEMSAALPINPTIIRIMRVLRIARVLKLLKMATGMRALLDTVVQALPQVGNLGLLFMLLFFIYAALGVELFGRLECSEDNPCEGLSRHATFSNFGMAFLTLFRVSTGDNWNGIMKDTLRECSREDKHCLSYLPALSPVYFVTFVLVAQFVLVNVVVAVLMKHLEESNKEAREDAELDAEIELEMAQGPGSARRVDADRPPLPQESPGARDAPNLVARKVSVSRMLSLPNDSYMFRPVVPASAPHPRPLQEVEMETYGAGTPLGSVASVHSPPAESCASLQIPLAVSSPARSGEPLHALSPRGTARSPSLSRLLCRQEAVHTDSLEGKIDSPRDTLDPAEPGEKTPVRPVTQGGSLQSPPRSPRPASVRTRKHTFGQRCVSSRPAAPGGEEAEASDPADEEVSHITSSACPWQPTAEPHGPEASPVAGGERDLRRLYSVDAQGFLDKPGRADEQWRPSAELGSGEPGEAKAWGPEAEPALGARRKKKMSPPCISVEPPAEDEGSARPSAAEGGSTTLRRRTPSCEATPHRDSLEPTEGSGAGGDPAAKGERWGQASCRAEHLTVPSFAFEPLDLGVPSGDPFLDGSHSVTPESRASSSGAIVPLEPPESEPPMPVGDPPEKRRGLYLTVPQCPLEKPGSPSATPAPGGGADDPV

B-score, active:
Cc1ccc(/C=N/NC(=O)C(NC(=O)c2ccccc2)c2n[nH]c(=O)c3ccccc23)cc1 (stereo not given) -4.96, CC(C)(CCl)C(=O)Nc1ccc(Sc2ccc(F)cc2)cc1 -7.91, O=C(NCCc1ccc2c(c1)OCCO2)c1cc2ccccc2o1 -3.85, CCOC(=O)Cc1csc(NC(=O)CSc2nc(C)cc(=O)[nH]2)n1 -5.95, COc1cc(OC)cc(C(=O)NC2CCN(C(=O)N3c4ccccc4Sc4ccccc43)CC2)c1 -3.52, O=C(CSCc1ccc(Cl)cc1)N1CCN(Cc2ccc3c(c2)OCO3)CC1 -5.77, CC(C)CC(=O)N/C(N)=N/c1nc2ccccc2s1 -4.05, CCCc1[nH]nc2c1C(c1c(C)nn(-c3ccccc3)c1Cl)C(C#N)=C(N)O2 (stereo not given) -4.44, CCOc1ccccc1N(CC(=O)NC1CCCCC1)C(=O)CCCC(=O)Nc1ccccn1 -8.92, CCOC(=O)c1cc2n(c1N)-c1ccccc1C2=O -9.74, CSc1nc(N(C)NC(=O)c2cccc(C)c2)c2ccccc2n1 -7.16, O=C(/C=C/c1ccccc1)N/C(=C/c1ccccc1)C(=O)Nc1ccccc1O -8.64, Cc1ccc(CN(N=Nc2nonc2N)c2nonc2N)c(C)c1 -6.83, COC(=O)C1=C(C)N(C)C(C)=C(C(=O)OC)C1c1cccc(Br)c1 -4.38, CCOC(=O)C1=C(CN2CCc3ccccc32)NC(=O)NC1c1ccc(Cl)cc1 (stereo not given) -5.78, CCn1c(O)c(N=NC2=NC(=O)CS2)c2cc(C)ccc21 -4.99, Cc1cc(C)cc(N(CC(=O)N2CC=C(c3ccccc3)CC2)S(=O)(=O)c2c(C)noc2C)c1 -4.03, O=C(CC(O)(C(F)(F)F)C(F)(F)F)Nc1ccc(Cl)c(Cl)c1 -6.32

B-score, inactive:
COc1cc(NC(=O)c2cncc(-c3ccc(C#N)cc3)c2)cc(C(=O)Nc2cccc(C(F)(F)F)c2)c1 0.721, CC(=O)Nc1cccc(/C(C)=N/NC(=O)c2ccccc2Cl)c1 0.407, COc1ccc(-c2nc3c(s2)CCc2onc(-c4ccc(Br)cc4)c2-3)cc1 0.734, Cc1onc(-c2c(Cl)cccc2Cl)c1C(=O)c1c[nH]c(C(=O)NC2CC2)c1 0.359, COc1ccc2oc(C)c(NC(C)=O)c2c1 0.131, CC(=O)Nc1ccn(Cc2c(F)cccc2Cl)n1 -0.881, CCOC(=O)CSc1ncc(-c2cccc(Cl)c2)cn1 0.28, COc1cccc(NC(=S)N(CCc2c(C)[nH]c3ccccc23)Cc2ccco2)c1 -2.67, COc1ccc(CNC(=O)C2(CC3CC(c4ccccc4)=NO3)CCN(C(=O)c3cccc(O)c3)CC2)cc1 (stereo not given) -0.683, COC(=O)CCCC1=CC2=CC(=O)C(C)(OC(=O)c3cccs3)C(=O)C2=CN1CC(C)C (stereo not given) 0.582, CCN(CC)CCC(c1cc(OC)c(OC)c(OC)c1)c1c(OC)cc(OC)c2c(-c3ccccc3)cc(=O)oc12 (stereo not given) -1.5, C=CC(COCc1ccccc1)N(Cc1ccccc1)S(=O)(=O)c1ccccc1Br (stereo not given) -0.978, CCOc1ccc(Nc2nc(Cc3nnc(SCC(=O)NC4CCCC4)n3C)cs2)cc1 -0.148, CCCCCCCCOC1OC(CO)C(O)C(O)C1NC(C)=O (stereo not given) 0.195, CCS(=O)(=O)c1ccc2oc(SCC(=O)N3c4ccccc4CC3C)nc2c1 (stereo not given) 0.393, CS(=O)(=O)N(CC(=O)N1CCN(c2ccc(F)cc2)CC1)C1CCCCC1 1.32, COC(C/C=C/C(=O)[C@@H](C)OCc1ccccc1)OC -1.65, COc1ccc(Cl)cc1NC(=O)c1oc(C)nc1C -0.339, COCCOCCn1cnc2ccccc21 0.734, COC(C[C@@H](O)C[C@H](O)[C@H](C)OCc1ccccc1)OC 1.07, Cc1cccc(OCCCC(=O)Nc2ccc(S(=O)(=O)N3CCCC3)cc2)c1 -4.11, CNC(=O)CN1C(=O)c2ccccc2S1(=O)=O 0.319, COc1ccccc1N1CCN(Cc2ccc(OC)c3ccccc23)CC1 -1.06, CCNC(=S)NNC(=O)Cc1ccccc1 0.703, NC(=O)C1=C[C@@H](c2csc3ccccc23)C[C@@H](OCc2ccc(CO)cc2)O1 -0.0524, CC1(OC(=O)C2CCCC2)C(=O)C=C2C=C(c3ccc(C#N)cc3)OC=C2C1=O (stereo not given) -0.314, Cc1n[nH]c(=S)n1/N=C/c1ccc(Br)o1 0.825, CC(C)C(=O)NC(=S)Nc1ccccc1F -0.107, CCOc1ccc(NC(=O)CC2C(=O)N(c3ccccc3)C(=O)N2CCOC)cc1 (stereo not given) 0.221, Cc1cccc(NC(=O)CN2C(=O)CNC2=O)c1 -0.246, CCCn1c(C)cc(C(=O)COC(=O)c2c(C)nn(-c3ccccc3)c2C)c1C -3.42, CCn1c(O)c2ccc(C(=O)N=NC(=O)c3cccnc3)cc2c1O -0.0483, Cc1nn(C(=O)c2ccoc2C)c(N)c1-c1ccccc1 -1.25, O=C(/C=C\NCC(=O)c1ccccc1)c1ccccc1 0.368, CCOC(=O)C1C(=O)NCC1c1ccccc1 (stereo not given) 0.378, CCCC(=O)Nc1cc(OCC)c(NC(=O)NC2CCCCC2)cc1OCC 0.0578, N=c1ccn(CC(=O)NC(N)=O)c2ccccc12 1.07, CC(=O)c1cnc(SCCN2C(=O)c3ccccc3C2=O)nc1C -0.173, CCOC(=O)c1cc2n(c1C)-c1ccccc1C2=O -0.985, CCOC(=O)Nc1ccccc1N1C(=O)c2ccccc2C1=O 0.477, COc1ccc(C(=O)NN(C)c2nc(-c3ccccc3)cc(C)c2S(C)(=O)=O)cc1 1.17, CN(NC(=O)c1ccccc1)c1nc2ccccc2nc1C(F)(F)F -0.171, O=C(/C=C/c1ccccc1)c1ccccc1O 0.49, CCc1ccccc1NC(=O)/C(=C/c1ccccc1)c1ccccc1 -4.21, COC(=O)c1c(-c2ccsc2)oc2ccc(-c3cc(OC)c(OC)c(OC)c3)cc12 -0.846, CCO[C@@H]1OC(C(=O)N2CCOCC2)=C[C@H](C)[C@H]1CCCO 0.155, Cc1ccc(NC(=O)N2CCSc3ccccc32)cc1 -0.746, c1ccc(COc2ccccc2CNCc2cccnc2)cc1 -0.314, CC1(C)CC(=O)C(C=NCCN2CCN(C(=S)Nc3cccc(Cl)c3)CC2)=C(O)C1 -0.563, Cc1ccc(C)c(CSc2nc(-c3ccco3)nc3c2c(=O)n(C)c(=O)n3C)c1 -0.668, COc1ccc(CNC(=O)C2CC(c3ccc(C(F)(F)F)cc3)=NO2)cc1 (stereo not given) -2.34, O=C(C1=C[C@H](c2coc3ccccc3c2=O)C[C@H](OCc2ccc(CO)cc2)O1)N1CCN(Cc2ccccc2)CC1 -1.94, O=C1NC[C@@H](Cc2ccc(O)cc2)N(CCc2cccc(F)c2)C1=O -1.22, CCN1C(=O)N[C@@H](c2ccccc2)C(C(=O)OC)=C1C -0.116, COCCN1C(=O)N[C@@H](c2ccccc2)C(C(=O)OC)=C1C 0.0333, CCc1ccc(/C=N/NC(=O)c2ccc(OC3CCCC3)cc2)s1 -0.109, CCOC(=O)C1=C(CN2CCc3ccccc32)NC(=O)NC1c1cc(C)ccc1C (stereo not given) 0.647, CCOC(=O)C1=C(CN2CCc3ccccc32)NC(=O)NC1c1cccc([N+](=O)[O-])c1 (stereo not given) -1.81, COc1cccc(C(=O)NNC(=O)c2ccccc2Br)c1 0.232, COC(=O)C1=C(C(=O)OC)[C@@H]2N(C)c3ccccc3[C@@]23C[C@@H](C(=O)OC)N(C(C)=O)C3=N1 0.294, Cc1ccccc1NC(=O)Cc1nnc(SCC(=O)N2CCN(c3ccccc3)CC2)n1C 0.445, O=C(COc1ncnc2c(Cl)cc(Cl)cc12)N1CCN(S(=O)(=O)c2ccccc2)CC1 0.727, CCN1C(=O)N[C@@H](c2ccccc2)[C@H](C(C)=O)[C@H]1C 0.0204, Cn1cc(CCC(=O)NCc2ccc3c(c2)OCO3)c2ccccc21 -2.19, CC1=NN(C(=O)c2ccccc2Br)C(O)(c2cccnc2)C1 (stereo not given) 0.377, N#Cc1ccc(-c2ccc(F)cc2)nc1Sc1ccccc1 -0.0447, Cc1cc(C)cc(N(CC(=O)NCC2CCCO2)S(=O)(=O)c2c(C)noc2C)c1 (stereo not given) 0.883, CNC(=O)c1csc(-c2ccccc2)n1 0.414, CC(Sc1nc2c([nH]c3ccccc32)c(=O)n1C)c1ccccc1 (stereo not given) 0.215, CCOC(=O)N1CCN(C(=O)CN(c2ccc(C)c(C)c2)S(=O)(=O)c2ccccc2)CC1 -1.16, CC1=CC(C)(C)Nc2ccc(OC(=O)CN3C(=O)C4CCCCC4C3=O)cc21 (stereo not given) -0.00954, Cc1ccc(Cl)cc1NC(=O)COC(=O)C1CCCCC1 -0.13
